Compound activity from PubChem BioAssay.
KB-3-1 tox – KB-3-1 parental cell cytotoxicity; Potency, µM (highest dose often 46.1 µM), most hits filed as cytotoxic; actives 1.4% (n = 400,000); AID 1347075; KB-3-1 viability, CellTiter-Glo ATP luminescence, 72 h; note: nearly all actives have a fitted effect of over 60% in size
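Here the drug-naive KB-3-1 line serves as comparator for MDR sub-line selectivity; cells received compound titrations, 72 h at 37 °C, then CellTiter-Glo readout.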
IL1B secr inh – inhibitors of inflammasome signaling (IL-1 beta secretion) | THP-1 LPS/ATP IL-1B secretion, AlphaLISA, 16 h; active compounds read low | activity change, % at 57.5 µM | actives 4.7% (n = 360,000) | AID 743279; in the data active = activity change below about -50%; inconclusive = mostly about -30% to -49%
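THP-1 cells pretreated 1 hr with compounds (up to 57.5 uM final), then stimulated with LPS (250 ng/mL final) plus ATP (1.25 mM final); secreted IL-1B measured by AlphaLISA after 16 hr, decreased signal indicating inhibition.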
SW480 rereplic – inducers of DNA re-replication in SW480 colon cancer cells. Potency, µM (doses to about 46.1 µM), hits mostly activators. SW480 DNA re-replication, Hoechst DNA content imaging, 48 h. AID 624297. actives 1.8% (n = 340,000); note: nearly all actives have a fitted effect of over 55% in size
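Cells (250 per well) received 23 nL compound or DMSO by pin tool and were kept 48 hr at 37 C, 5% CO2. Nuclei were then stained with Hoechst for 40 min and scanned for DNA content.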
MCF10A rereplic – inducers of DNA re-replication in MCF 10A breast cells | AID 624296 | actives 2.9% (n = 350,000) | Potency, µM (series often up to 46.1 µM), most hits filed as activators | MCF 10A DNA re-replication, Hoechst nuclear intensity, 48 h; note: nearly all actives have a fitted effect of over 50% in size
KB-V1 cytotox – kills drug-selected multidrug resistant KB-V1 cells | KB-V1 MDR cells viability, CellTiter-Glo, 72 h | Potency, µM (highest dose often 46.1 µM), most hits filed as cytotoxic | actives 3.4% (n = 400,000) | AID 1347076; note: nearly all actives have a fitted effect of over 60% in size
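Readout: CellTiter-Glo luminescence, 10 min after addition. Cells: KB-V1 MDR subline, 72 h at 37 degrees C with compound. Analysis: corrected, normalized data fitted to concentration-effect curves.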
Numbers stand for hits; – = inactive; ? = inconclusive; · = no result shown. Rows were chosen to be rich in hits. Some 9.9% of all compounds tested hit in one or more screens of this group. Unless noted, calls come from the whole dose curve; as a rule, active = well fitted curve in the direction sought with a large enough effect; inconclusive = small, poorly fitted or top-dose-only effect, or another doubt; inactive = no such curve, though single readings can be large; an effect the other way counts as inactive or inconclusive.

SMILES | KB-3-1 tox | IL1B secr inh | SW480 rereplic | MCF10A rereplic | KB-V1 cytotox
Cc1ccc2[nH]c(CSc3nnc(COc4ccccc4C)n3C)cc(=O)c2c1 | ? | · | · | · | –
Cc1ccc(NC(=O)C2CCCN(c3ncccn3)C2)c(C)c1 (stereo unspecified) | – | – | – | – | –
O=c1c2ccccc2sn1-c1cc(S(=O)(=O)N2CCOCC2)ccc1N1CCOCC1 | – | -102 | ? | – | ?
COc1cc2[nH]c(C(=O)Nc3ccc4c(c3)OCCO4)cc2c(OC)c1OC | – | -91 | – | – | ?
O=C(Cc1ccccc1)N1CCN=C1SCc1ccc([N+](=O)[O-])cc1 | – | -55 | – | – | –
Cc1cc(C(=O)CN2C(=O)NC(C)(c3cc(F)ccc3F)C2=O)c(C)n1C1CC1 (stereo unspecified) | – | – | ? | – | –
Cc1ccc(S(=O)(=O)N2CCOC23CCN(C(=O)C(=O)NCCC(C)C)CC3)cc1 | – | – | – | – | –
CC(=O)CSc1ncnc2sc3c(c12)CCCC3 | – | – | – | – | –
Cc1ccc(-n2ncc(Br)c(Br)c2=O)cc1 | ? | -99.1 | – | ? | –
COc1ccc(Nc2nc3ccc(Cl)cc3n3nnnc23)cc1OC | – | · | · | · | –
COc1cccc(OC)c1C(=O)Nc1ccncc1 | – | – | – | – | –
Cc1cc(N)c(C)c([N+](=O)[O-])c1C | – | – | – | – | –
COC(=O)/C(N=Nc1cccc(C(F)(F)F)c1)=C(\C)O | ? | – | – | – | 5.8µM
Cc1ccc(N(C)C(=O)Cn2cnc3onc(-c4ccc(F)cc4)c3c2=O)cc1C | – | · | · | · | –
CCS(=O)(=O)N1CCC(c2nc(-c3ccc(C(F)(F)F)cc3)no2)CC1 | 6.5µM | – | – | – | –
CC(C)C[C@H](NC(=O)c1nc[nH]c1C(=O)NC(c1ccccc1)c1ccccc1)C(=O)OC(C)(C)C | ? | -69 | ? | ? | ?
O=C(NN=Cc1ccc(Cl)cc1Cl)C1CC1 | – | – | – | – | 15µM
CSc1nc(C)cc(OCC(=O)N/N=C/c2ccccc2O)n1 | 5.8µM | – | ? | 5.17µM | –
CCOc1ccc2nc(NCCCNC(=O)c3cc(OC)c(OC)c(OC)c3)c(C#N)cc2c1 | – | – | 10µM | ? | –
COC(=O)c1ccc(COc2ccc(C)cc2[N+](=O)[O-])o1 | – | · | – | 1.84µM | –
C#C[C@]1(O)CC[C@@H]2[C@H]3CCC4=CCCC[C@@H]4[C@@H]3CC[C@@]21C | · | · | – | 10µM | ·
COc1cc(C(=O)Nn2c(C)nc3ccccc3c2=O)cc(OC)c1OC | – | – | – | – | –
Nc1nc2ccc(Cl)cc2cc1C(=O)NCCc1ccc(Cl)cc1Cl | – | – | · | · | ?
Cc1nc(C(=O)Nc2ccccc2Cl)cc2c1[nH]c1ccccc12 | 7.3µM | – | ? | – | 2.9µM
CC1=Nc2ccccc2/C1=C/c1c(N)n2c(S(=O)(=O)CC(C)C)nsc2nc1=O | – | – | – | 15µM | –
SMILES | KB-3-1 tox | IL1B secr inh | SW480 rereplic | MCF10A rereplic | KB-V1 cytotox
COc1ccc(OC)c(S(=O)(=O)Nc2ccc3oc4c(c3c2)C(=O)CCC4)c1 | – | – | – | – | 23µM
CCOC(=O)C1CCCN(Cc2nc(CC3CC3)no2)C1 (stereo unspecified) | – | – | – | – | –
Cc1ccc(S(=O)(=O)N2CCn3cccc3C2C)cc1 (stereo unspecified) | – | – | – | ? | 13µM
O=C1C2CC=CCC2C(=O)N1c1ccc(Cc2ccncc2)cc1 (stereo unspecified) | ? | ? | – | ? | 16.4µM
COC(=O)Cn1cc(C(=O)C(C)(C)C)c2ccccc21 | – | -74 | – | – | –
CC(C)c1ccc(S(=O)(=O)c2cc3cc(Br)ccc3oc2=O)cc1 | ? | – | – | 8.2µM | ?
CCOCCCNC(=O)c1cc2c(=O)n3cccc(C)c3nc2s1 | – | – | – | – | –
O=C(CSc1nccn1Cc1ccccc1)NC1CCCC1 | – | – | – | – | –
CCCn1c(-c2ccccc2)cc(SC)c(C#N)c1=O | – | – | 5.8µM | – | –
COc1cc(-c2nnc(-c3ccco3)o2)ccc1OCc1ccccc1 | ? | ? | – | – | 4.1µM
CCc1nc2c(OCc3cc(Cl)cc(Cl)c3)cccn2c1N(C)C(=O)c1ccccc1F | – | -58 | · | · | ?
CC(C)c1nc2sc3c(SCC(=O)NCc4ccco4)ncnc3c2c2c1CCC2 | – | – | – | 14.6µM | –
CC(C)Cc1nc2sc3c(NCc4ccco4)ncnc3c2c2c1COC(C)(C)C2 | – | – | – | ? | –
Cc1cc(-c2ccccc2)n[nH]1 | – | – | – | 0.65µM | –
CCOc1ccccc1NC(=O)Nc1ccc2c(c1)OCO2 | – | ? | – | – | –
COc1ccc(C(CNC(=O)CCNS(=O)(=O)c2ccc(Br)cc2)N2CCCC2)cc1 (stereo unspecified) | – | – | – | – | ?
Oc1c(N=NC(=S)Nc2ccccc2F)c2ccccc2n1Cc1cccc(Cl)c1 | 6.5µM | – | – | – | –
COc1ccc(Oc2ccc(C(F)(F)F)cc2NC(=O)c2ccc(F)cc2)cc1 | – | – | – | – | –
Cc1nc(C(C)NC(=O)CCc2nnc(-c3ccsc3)o2)cs1 (stereo unspecified) | – | – | – | – | –
O=C1CC(c2cccc(O)c2)Oc2ccccc21 (stereo unspecified) | – | -82.6 | – | – | ?
O=C(COc1ccc([N+](=O)[O-])cc1Cl)N1CCc2ccccc21 | – | – | – | – | ?
NC(=NCCc1c[nH]c2ccccc12)NS(=O)(=O)c1ccc(F)cc1 | – | – | – | – | –
CCOC(=O)CNS(=O)(=O)c1ccc2c3c(cccc13)C(=O)N2CC | – | -86 | – | – | –
Cc1cc(C(=O)CN2C(=O)C(=O)N(CCC3=CCCCC3)C2=O)c(C)n1C | – | – | – | – | 23.1µM
CS(=O)(=O)Nc1cccc(C2=NN(C(=O)c3ccco3)C(c3ccco3)C2)c1 (stereo unspecified) | ? | – | ? | ? | –
SMILES | KB-3-1 tox | IL1B secr inh | SW480 rereplic | MCF10A rereplic | KB-V1 cytotox
O=C(COc1ccccc1)N1CCN=C1SCc1ccc(F)cc1 | – | -97 | ? | – | –
CN(C)C(CNc1ccc(C(F)(F)F)cc1[N+](=O)[O-])c1ccccc1 (stereo unspecified) | – | -78.6 | – | ? | ?
CCc1ccc(-n2c3nc(=O)[nH]c(=O)c-3cc3c(C)nn(-c4ccccc4)c32)cc1 | – | · | · | · | –
CC(C)(C)c1ccc(C(=O)N2CCC(C(=O)c3ccccc3)CC2)cc1 | – | -75.3 | – | – | –
CCCOC(=O)C1=C(C)NC2=C(C(=O)CCC2)C1c1cccs1 (stereo unspecified) | – | – | – | – | 23µM
COc1ccccc1NC(=O)/C(C#N)=C/c1c(C)nn(-c2ccc(F)cc2)c1Cl | – | – | – | – | –
COc1ccc(C2CC(=O)Oc3cc(C)c(Cl)c(C)c32)cc1 (stereo unspecified) | – | – | – | 18µM | –
COc1ccc(NC(=O)c2ccc(-n3nc(C)cc3C)cc2)cc1OC | – | -51 | – | – | –
COc1cc2c(NC3CCN(C)CC3)nc(N3CCCN(C)CC3)nc2cc1OCCCC(C)C | ? | · | · | · | –
